# According to PubChem BioAssay:
# Active and inactive are the calls of the source.
# Tests used:
# [1] = A549 cell viability effects, profiling panel, calcein-AM fluorescence, 48 h, basal (AID 1162); details: higher = more signal
# [2] = adipocyte viability effects, profiling panel, cell-based, 3T3-L1 adipocytes, calcein-AM fluorescence, 48 h, basal (AID 1163); details: 3T3-L1 adipocytes viability, higher = more signal
# [3] = HepG2 cell viability effects, profiling panel, calcein-AM fluorescence, 48 h, basal (AID 1164); details: higher = more signal
# [4] = MM1S cell viability effects, profiling panel, calcein-AM fluorescence, 48 h, basal (AID 1165); details: higher = more signal;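 note: viability of MM1S multiple myeloma cells under basal unstimulated conditions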
# [5] = basal RPMI8226 viability, no added stimulus, profiling panel, cell-based, calcein-AM fluorescence, 48 h, PK04 Diversity Set (AID 1166); details: RPMI8226 myeloma viability, higher = more signal;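 note: cells grown under basal conditions without added stimulus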
# [6] = basal HepG2 mitochondrial membrane potential changes, profiling panel, cell-based, JC-1 fluorescence, 24 h, 100 nL compound (AID 1167); details: higher = more signal
# [7] = basal 3T3-L1 adipocyte mitochondrial potential changes, profiling panel, cell-based, JC-1 fluorescence, 3T3-L1 adipocytes, 24 h, 100 nL compound (AID 1168); details: JC-1 mitochondrial fluorescence, higher = more signal, called active from +8 up or from −8 down
# [8] = basal RPMI8226 mitochondrial membrane potential changes, profiling panel, cell-based, JC-1 fluorescence, 24 h, 100 nL compound (AID 1169); details: RPMI8226 myeloma, JC-1 mitochondrial potential fluorescence, higher = more signal
# [9] = basal MM1S mitochondrial membrane potential changes, profiling panel, cell-based, JC-1 fluorescence, 24 h, 100 nL compound (AID 1170); details: higher = more signal
# [10] = A549 lung cancer cell viability effects, profiling panel, resazurin fluorescence, 24 h, PK04 Diversity Set (AID 1171); details: higher = more signal, called active from +8 up or from −8 down
# Note: test concentration not given here.
SMILES,z-score [1],z-score [2],z-score [3],z-score [4],z-score [5],z-score [6],z-score [7],z-score [8],z-score [9],z-score [10]
COc1ccc(C#Cc2ccc3c(c2)[C@]2(C(=O)N3)[C@H](c3ccc(O)cc3)N3[C@H](c4ccccc4)[C@H](c4ccccc4)OC(=O)[C@H]3[C@@H]2C(=O)N2CCCCCCC2)cc1,0.334,1.01,0.629,-0.0384,-0.208,0.269,3.48 (inactive),-0.538,0.366,-0.531 (inactive)
[N-]=[N+]=NCc1ccccc1C[C@]1(C(=O)NCCN2CCOCC2)N=C(c2ccc(OCCCO)cc2)O[C@H]1c1ccccc1N=[N+]=[N-],-0.872,0.233,-1.61,-1.68,-0.806,0.815,0.707 (inactive),-1.02,-1.16,-0.901 (inactive)
C=CCC(OC(C)=O)[C@@H]1[C@@H](N(Cc2cc3ccccc3o2)C(=O)c2ccc(C)cc2)c2cc(OCCCO)ccc2N1C(=O)c1ccc2ccccc2c1 (stereo not given in full),1.37,0.595,1.89,1.14,0.671,2.27,-0.409 (inactive),0.33,0.748,1.43 (inactive)
C=C(COC)/C(=C/C[C@H](OC(=O)c1ccncc1)c1cccc(OCCO)c1)c1cc(C(=O)OC)ccc1OC,0.404,0.987,-0.0353,-1.15,-0.686,1.51,0.246 (inactive),-0.351,0.0566,1.14 (inactive)
O=C1N(CCS(=O)(=O)c2ccccc2)Cc2ccccc2[C@H]2OC(c3ccc(OCCCO)cc3)=N[C@@]12CCS(=O)(=O)c1ccccc1,1.02,1.46,1.19,0.222,0.117,0.0737,0.557 (inactive),-0.81,-0.848,0.908 (inactive)
COC(=O)c1ccc(C(O)C2C=CC3C(=O)N(C)C(=O)C3N2NC(=O)OC(C)(C)C)o1 (stereo not given),0.441,-0.425,0.0285,-0.978,-0.342,-1.28,-0.429 (inactive),-0.535,0.395,0.347 (inactive)
COc1cc2c(cc1O)C(C)N(Cc1cccc(OC(F)(F)F)c1)CC2 (stereo not given),-0.762,0.815,-1.51,-2.34,-2,0.0471,-0.793 (inactive),0.0842,-1.24,0.849 (inactive)
CCOC(=O)C[C@H]1[C@H](OC(=O)c2ccccc2-c2ccccc2)[C@@H](NC(=O)c2ccc3ccccc3c2)c2cc(OCCCO)ccc2N1C(=O)c1ccc2ccccc2n1,0.135,0.487,-0.0645,-0.957,-0.442,0.732,2.16 (inactive),-0.337,-0.615,0.735 (inactive)
CN(C)CCCCNC(=O)[C@H]1C[C@H]2C(=O)N[C@@H](Cc3ccccc3)C(=O)N2[C@H]1c1ccc(O)cc1,-0.451,0.7,-0.98,-0.417,0.287,-0.77,-0.248 (inactive),-0.136,-0.149,-0.1 (inactive)
[N-]=[N+]=NCc1ccccc1C[C@]1(C(=O)O)N=C(c2ccc(OCCCO)cc2)O[C@H]1c1ccccc1CN=[N+]=[N-],-0.437,0.368,-0.302,-0.966,-1.53,-2.38,-1.4 (inactive),-0.789,0.432,1.17 (inactive)
CC(C)NC(=O)[C@@H]1c2ccccc2C(=O)N(Cc2ccccc2Cl)[C@H]1c1ccc(CO)cc1,1.97,0.84,1.23,0.0027,0.665,2.42,-0.466 (inactive),-0.195,-0.615,1.46 (inactive)
C=CCOC(=O)[C@H]1[C@@H]2C(=O)O[C@@H](c3ccccc3)[C@@H](c3ccccc3)N2[C@@H](c2ccc(OCCOC(=O)[C@@H]3C[C@@H]4C(=O)NCC(=O)N4[C@@H]3c3ccc(O)cc3)cc2)[C@]12C(=O)Nc1ccccc12,0.422,0.905,1.49,-0.459,0.776,-1.35,-0.577 (inactive),-0.831,-1.12,0.677 (inactive)
C[C@H]1NC(=O)[C@H](Cc2ccccc2)NC(=O)[C@@]23C(=O)N[C@@H](Cc4ccccc4)C2[C@H](C)[C@@]2(C)O[C@H]2C3/C=C/C/C=C\CNC1=O (stereo not given in full),1.1,0.827,0.514,-0.0775,-1.27,0.542,0.342 (inactive),0.0827,0.782,0.229 (inactive)
CN1C(=O)C2C(C1=O)C1C=C(CCCO)C2C(c2cccs2)N1C (stereo not given),0.0141,-0.388,0.174,1.59,0.664,0.699,0.617 (inactive),0.257,-0.852,-0.396 (inactive)
CCOC(=O)C[C@H]1[C@H](OC(=O)c2ccc(C(=O)c3ccccc3)cc2)[C@@H](NC(=O)C2CCCCC2)c2cc(OCCCO)ccc2N1C(=O)c1ccccc1,-0.195,-0.589,0.431,-1.21,-0.681,1.4,-0.355 (inactive),0.0249,-0.0847,0.352 (inactive)
CC(C)C[C@@H]1NC(=O)[C@@H]2C[C@H](C(=O)NCCCCCC[N+](C)(C)C)[C@H](c3ccc(O)cc3)N2C1=O,-0.633,-0.77,0.145,0.305,0.996,-0.595,0.566 (inactive),-0.815,-0.39,0.0131 (inactive)
COCC(=C=CC[C@@H](O)c1ccc(CO)o1)CCO,2.82,1.72,0.783,0.178,1.94,0.281,-0.24 (inactive),0.824,-1.08,0.559 (inactive)
COCCOC(=O)N1C(=O)[C@@]2(c3cc(C#CCC(C(=O)OC)C(=O)OC)ccc31)[C@H](c1ccccc1OCCO)N1[C@H](c3ccccc3)[C@H](c3ccccc3)OC(=O)[C@H]1[C@@H]2C(N)=O,0.597,0.0915,-1.58,-3.4,-4.17,-0.603,1.69 (inactive),-0.986,-1.84,-0.212 (inactive)
C=CC(=C)C1=CCO[C@@H]1[C@H]1CCCN1S(=O)(=O)c1ccccc1[N+](=O)[O-],-0.387,1.19,0.324,-1.69,-1.07,0.248,-0.736 (inactive),-0.112,-0.233,0.707 (inactive)
O=C1O[C@H](c2ccccc2)[C@H](c2ccccc2)N2[C@H]1[C@@H](C(=O)N1CCN(c3ncccn3)CC1)[C@]1(C(=O)Nc3ccccc31)[C@H]2c1ccc(OCCO)cc1,0.404,1.35,0.121,0.0498,-2.17,-0.592,1.53 (inactive),-1.16,-0.537,1.18 (inactive)
CC(=O)Nc1cc(Br)ccc1C(=O)O,0.665,0.747,0.332,-0.906,-0.178,-0.598,-0.672 (inactive),-0.685,1.05,-0.243 (inactive)
O=C(O)[C@H]1C[C@H]2C(=O)NCC(=O)N2[C@H]1c1ccc(O)cc1,1.14,0.108,0.752,-2.55,-0.593,2.37,-0.262 (inactive),-0.629,-1.43,0.672 (inactive)
O=C1OCCC=C[C@H]2OC34C=CCN(Cc5ccccc5)C(=O)[C@H]3N(CCCCCO)C(=O)[C@@H]4C12 (stereo not given in full),0.412,-0.0568,0.889,1.81,0.593,0.756,0.498 (inactive),0.231,-0.967,0.872 (inactive)
COCCOC(=O)N1C(=O)[C@@]2(c3cc(C#CCNC(N)=O)ccc31)[C@H](c1ccc(O)cc1)N1[C@H](c3ccccc3)[C@H](c3ccccc3)OC(=O)[C@H]1[C@@H]2C(=O)Nc1nc2ccccc2s1,1.7,0.663,0.461,0.553,-0.397,-2.95,1.56 (inactive),-1.03,0.189,1.69 (inactive)
COCCOC(=O)N1C(=O)[C@@]2(c3cc(C#CCC(C(=O)OC)C(=O)OC)ccc31)[C@H](C(=O)N1CCN(c3ncccn3)CC1)[C@H]1C(=O)O[C@H](c3ccccc3)[C@H](c3ccccc3)N1[C@@H]2c1ccc(OCCO)cc1,1.68,1.02,0.674,0.65,1.21,-0.656,1.86 (inactive),-0.303,-1.16,0.665 (inactive)
CC(C)(C)OC(=O)CC[C@@]1(C(=O)O)N=C(c2ccc(OCCCO)cc2)O[C@@H]1c1ccccc1N=[N+]=[N-],0.188,-0.364,0.218,-0.0694,-0.385,-2.88,-1.08 (inactive),-0.759,-1.12,0.0421 (inactive)
O=C1OCCC=C[C@H]2OC34C=CCN(Cc5ccccc5)C(=O)[C@H]3N(CCCCCCO)C(=O)[C@@H]4C12 (stereo not given in full),0.612,-0.0143,0.457,1.68,0.581,0.445,0.903 (inactive),-0.0486,-0.248,1.33 (inactive)
CC(C)N1C(=O)c2ccccc2[C@@H](C(=O)NCCCN(C)C)[C@@H]1c1ccc(CO)cc1,0.177,1.46,0.0397,0.551,-0.981,1.09,-0.205 (inactive),0.75,0.499,-0.565 (inactive)
COc1ccc(CCNC(=O)[C@@]2(Sc3ccc(C)cc3)CC(=O)N(Cc3ccccc3Cl)[C@@H]2c2ccc(CO)cc2I)cc1,0.507,-1.07,0.334,-1.41,-1.54,0.167,-0.0114 (inactive),-0.474,-1.96,-0.478 (inactive)
